Assay outcomes (PubChem)
hcDAF12 agonist: H. contortus DAF-12 nuclear receptor activators, primary screen, cell-based, luminescence, HEK293, lit1-tk-luc reporter | HEK293 hcDAF-12 lit1-tk-luc reporter; 0% DMSO, 100% Δ7-dafachronic acid | activation, % at 6.8 µM | hit rate 1.4% among 370,000 | AID 652067, 2013;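 active means activation above the mean of all tested compounds plus 3 SD, cut at about 5.5% in these data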
hgDAF12 agonist: H. glycines DAF-12 receptor agonists, primary screen, cell-based, luminescence, HEK293, GAL4 fusion, UAS-luciferase | Nuclear hormone receptor DAF-12 (Heterodera glycines), GAL4 fusion | HEK293 GAL4-hgDAF12 UAS-luciferase reporter, agonist luminescence; normalized to butyrate control | activation, % at 6.8 µM | hit rate 1.8% among 370,000;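 active means activation above a cutoff set at the mean of all screened compounds plus 3 SD, cut at about 10% in these data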
SMARCA2 act: SMARCA2 (BRM) function activators, primary screen, cell-based, luminescence, high throughput | hit rate 1% among 370,000 | AID 652017, 2013 | activation, % at 9.1 µM | MG213 cells, MMTV-luciferase reporter, dexamethasone, overnight; in the data active means activation above about 7.8%
DAX1 inh-1: DAX1 (NR0B1) inhibitors, primary screen, cell-based, HEK293, Gal4-DAX1, luciferase luminescence; HEK293 Gal4-DAX1 luciferase reporter; inhibition, % at 6.75 µM; hit rate 0.99% among 340,000; AID 504766, 2011;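 active means inhibition above the mean over all tested compounds plus 3 SD, cut at about 4.2% in these data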;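 further: inhibition shows as a rise in luminescence from relieved DAX1 repression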
ssDAF12 agonist: S. stercoralis DAF-12 nuclear receptor activators, primary screen, cell-based, luminescence, HEK293, GRIP1 co-expression, lit1-tk-luc. Nuclear hormone receptor DAF-12 (Strongyloides stercoralis). HEK293 ssDAF-12/GRIP1 lit1-tk-luc reporter; % of 3 µM dafachronic acid response. activation, % at 6.8 µM. hit rate 1% among 370,000. AID 652126, 2013;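 active means activation above the mean over all tested compounds plus 3 SD, cut at about 0.9% in these data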
DAX1 inh-2: DAX1 (NR0B1) inhibitors on StAR promoter, primary screen, cell-based, luminescence, SF-1 (NR5A1), full-length DAX-1. HEK293T StAR-luciferase reporter, SF-1/DAX-1 repression relief. inhibition, % at 6.8 µM. hit rate 1.1% among 370,000. AID 652010, 2013;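 active means inhibition above the mean over all tested compounds plus 3 SD, cut at about 3.6% in these data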;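 further: higher inhibition means more luminescence from relief of DAX-1 repression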
LXRb hcDAF ctr: LXR agonists, Gal4 luciferase reporter, confirmation, counter-screen for hcDAF-12 agonist project, cell-based, luminescence, HEK293, H. contortus campaign; shares compounds with hcDAF12 agonist; HEK293 Gal4-LXR tk-luc reporter, 24 h; normalized: DMSO 0%, positive control 100%; activation, % at 6.8 µM; 3,400 tested, under 10 active;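 active means mean percent activation of the reporter above a cutoff set as the average over tested compounds plus their standard deviation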
Target sequence (P55055 whole entry, looked up, the tested form may be a part): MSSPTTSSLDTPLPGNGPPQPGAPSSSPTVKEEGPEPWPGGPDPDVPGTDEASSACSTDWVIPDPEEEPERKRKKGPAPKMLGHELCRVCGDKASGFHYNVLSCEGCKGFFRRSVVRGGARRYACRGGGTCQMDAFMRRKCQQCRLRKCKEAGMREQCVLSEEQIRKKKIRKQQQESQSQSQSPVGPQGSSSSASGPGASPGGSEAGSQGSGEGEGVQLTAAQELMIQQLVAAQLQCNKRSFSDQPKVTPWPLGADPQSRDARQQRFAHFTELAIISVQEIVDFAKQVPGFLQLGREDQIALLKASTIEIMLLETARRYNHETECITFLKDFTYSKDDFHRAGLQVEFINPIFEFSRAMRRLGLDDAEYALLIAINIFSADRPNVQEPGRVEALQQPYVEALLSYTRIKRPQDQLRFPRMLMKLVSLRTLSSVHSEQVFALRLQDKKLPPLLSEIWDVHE
hcDAF12 conf: H. contortus DAF-12 receptor agonists, confirmation, cell-based, luminescence, HEK293, lit1-tk-luc, triplicate. shares compounds with hcDAF12 agonist. HEK293 hcDAF-12 lit1-tk-luc reporter; % of Δ7-dafachronic acid response. activation, % at 6.8 µM. hit rate 61% among 3,400. AID 743032, 2013;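 active means mean activation across triplicate tests above the threshold derived from the earlier primary screen, cut at about 5.5% in these data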
Numbers stand for hits; i = inactive; nt = no result shown. Rows were chosen to be rich in hits. Some 4.8% of all compounds tested hit in one or more screens of this group.

SMILES | hcDAF12 agonist | hgDAF12 agonist | SMARCA2 act | DAX1 inh-1 | ssDAF12 agonist | DAX1 inh-2 | LXRb hcDAF ctr | hcDAF12 conf
CCc1nnc(NC(=O)CSc2nc(C)nc3c2c(=O)n(C)c(=O)n3C)s1 | i | i | i | i | i | i | nt | nt
Oc1ccccc1-c1cc(-c2ccco2)[nH]n1 | 7.6 | 11.7 | i | i | i | i | i | 9.2
CCOC(=O)c1c(C)[nH]c(C)c1S(=O)(=O)NCCc1sccc1C | i | i | i | i | i | i | nt | nt
COc1ccc(NC(=O)[C@@]2(CC(=O)O)CC(/C=C/c3ccccc3)=NO2)cc1 | 7.9 | i | i | i | i | i | i | i
CC(C)CSc1nnc2c3ccccc3n(C)c2n1 | 14 | i | i | 10 | 1.6 | i | i | 11
Cc1cc(C)cc(NS(=O)(=O)c2ccc3[nH]cc(C(=O)N4CCc5ccccc54)c(=O)c3c2)c1 | i | i | i | i | i | i | nt | nt
COc1ccc(-c2nc(=S)[nH][nH]2)cc1OC | i | i | i | i | i | i | nt | nt
Cc1cccc(C(=O)NC2CCN(S(=O)(=O)c3cccc(F)c3)CC2)c1 | i | i | i | i | i | i | nt | nt
CC/C(=N\NC(=O)C1CCCC1)c1ccc(Br)cc1 | i | i | i | i | i | i | nt | nt
COc1ccc(-n2c(C)cc(C(=O)CN3CCC(C)CC3)c2C)cc1 | i | i | i | i | i | i | nt | nt
COc1ccc(OC)c(C(=O)Nc2c(O)ccc3ccccc23)c1 | 7.0 | i | i | i | i | i | i | 6.1
COc1ccccc1/C=N/NC(=O)c1ccc(NC(=O)c2ccccc2Br)cc1 | i | i | i | i | i | i | nt | nt
O=C(Nc1ccccc1)c1ccc(Br)o1 | i | i | i | i | i | i | nt | nt
Nc1cc2c(cc1Cl)-c1ccc(Cl)cc1C2=O | i | i | i | i | i | i | nt | nt
CC(=O)N(CCCc1ccc(C(C)(C)C)cc1)CCCN(C)C | i | i | i | i | i | i | nt | nt
CS(=O)(=O)c1ccc(Cl)c(NC(=O)CSc2nc3ccccc3c(=O)n2Cc2ccco2)c1 | i | i | i | i | i | i | nt | nt
O=C(O)C(=O)/C(=C\c1cccc(Cl)c1)c1ccc2ccccc2n1 | 14 | 11 | i | i | 2.1 | 3.8 | i | 8.6
COc1ccccc1Cc1nc(-c2ccc(Br)o2)no1 | 8.1 | i | i | i | i | i | i | 8.0
O=[N+]([O-])c1ccccc1N/N=C/c1ccccc1 | i | i | i | i | i | i | nt | nt
O=C(Nc1cccc2cccnc12)c1ccc2c(c1)OCCO2 | 8.7 | i | i | i | i | i | i | 5.7
COc1ccc2cc3c(N)nn(C(=O)c4ccccc4Cl)c3nc2c1 | i | i | i | i | i | i | nt | nt
O=C(N/N=C/c1cn(-c2ccccc2)nc1-c1cccnc1)c1cccnc1 | i | i | i | i | i | i | nt | nt
O=C(CSc1ccccn1)Nc1ccc2c(c1)C(=O)c1ccccc1C2=O | 6.8 | i | i | i | i | i | i | i
Cc1c(C#N)c(=O)c(-[n+]2ccccc2)c([S-])n1-c1ccc(Cl)cc1 | 7.3 | i | i | i | i | i | i | i
CC(=O)c1sc(N/N=C/c2cccc(O)c2)nc1C | 7.1 | 11.6 | i | i | i | i | i | i
SMILES | hcDAF12 agonist | hgDAF12 agonist | SMARCA2 act | DAX1 inh-1 | ssDAF12 agonist | DAX1 inh-2 | LXRb hcDAF ctr | hcDAF12 conf
COc1ccccc1C1NC(=O)NC(C)=C1C(C)=O (stereo not given) | i | i | i | i | i | i | nt | nt
N#CC1=C(N)Oc2c(ccc3ccccc23)C1c1ccsc1 (stereo not given) | 7.1 | 12 | i | i | 0.9 | i | i | i
Cc1ccc(S(=O)(=O)CCC(=O)OCC(=O)c2c[nH]c3ccccc23)cc1 | 9.4 | i | i | i | i | i | i | 5.8
CC(=O)Oc1ccc(/C=C2/CCc3ccccc3C2=O)cc1 | 7.3 | i | i | i | i | i | i | i
CC(C)(C)NC(=O)CN1C(=O)/C(=C/c2ccccc2)SC1=S | i | i | i | i | i | i | nt | nt
CCCCCC(=O)N1CCCC(c2nc(-c3ccc(OC)cc3)no2)C1 (stereo not given) | i | i | i | i | i | i | nt | nt
Cc1cc(NS(=O)(=O)c2ccc(NC(=O)CSc3nnc(-c4ccncc4)n3Cc3ccco3)cc2)nc(C)n1 | i | i | i | nt | i | i | nt | nt
Cc1ccc(N(CC(=O)N/N=C/c2cccs2)S(C)(=O)=O)cc1 | i | i | i | i | i | i | nt | nt
Nc1cccc(-c2nc3ccccc3s2)c1 | 11.9 | 12.9 | i | i | 1.4 | i | i | 6.4
CC(=O)c1sc(NC(=O)c2cc(=O)c3ccccc3o2)nc1C | i | i | i | i | i | i | nt | nt
Cc1ccc2[nH]c(-c3ccccc3)cc(=O)c2c1 | 13 | i | i | i | 3.5 | i | i | i
Clc1ccc(/C=N/Nc2nnc(Cl)c3ccccc23)cc1 | 7.0 | i | i | i | 1.6 | i | i | 8.7
O=C(NNC(=S)NC(=O)c1ccccc1[N+](=O)[O-])c1ccccc1Cl | 7.2 | i | i | i | i | i | i | i
Cc1ccsc1/C=C1\CCc2ccccc2C1=O | 12 | i | i | i | 1.4 | i | i | 14
Cn1cc(CNC(=O)c2cc(-c3ccccc3)nc3ccc(Br)cc23)cn1 | i | i | i | i | i | i | nt | nt
Cc1cc(Cl)ccc1OCC(=O)NNC(=O)c1cccs1 | i | i | i | i | i | i | nt | nt
CC(C)c1ccc(NC(=O)[C@@H]2CCC(=O)N2C2OC(=O)c3ccccc32)cc1 (stereo not given in full) | 7.4 | i | i | i | i | i | i | i
Clc1ccc2nc(-c3ccc4c(c3)OCO4)cn2c1 | 7.5 | i | i | i | i | 3.7 | i | 7.1
Cc1ccc(N=C2NC(=O)/C(=C/C=C/c3ccco3)S2)cc1 | 7.9 | i | i | i | i | i | i | i
COc1ccc(-c2cc3ccccc3oc2=O)cc1NC(=O)c1ccc(Br)o1 | i | i | i | i | i | i | nt | nt
